Experimental data: PubChem BioAssay AID651656 (NMMLSC, 2012)
The source made the active and inactive calls.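 How the source made its calls: active means viability at the highest tested concentration below 50%; inactive means the rest.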

Assay: cytotoxicity in ABCB6-expressing K562 cells, dose response, cytotoxicity control for ABCB6 inhibitor project, cell-based, CellTiter-Glo luminescence, PowderSet01 powders (AID 651656)

Structure (SMILES)	outcome
CCOc1ccccc1NC(=O)c1nc(S(=O)(=O)Cc2cccc(C)c2)ncc1Cl	inactive
CCc1ccc(NC(=O)c2nc(S(=O)(=O)Cc3ccccc3)ncc2Cl)cc1	inactive
CC(=O)Nc1ccc(NC(=O)c2nc(S(=O)(=O)Cc3cccc(C)c3)ncc2Cl)cc1	inactive
CC(=O)Nc1ccc(NC(=O)c2nc(S(=O)(=O)Cc3ccccc3)ncc2Cl)cc1	inactive
